# Results with a measured potency or affinity are listed apart. Inconclusive results are not listed. Activity calls are given as the source filed them. No rule for the calls is given here.
# Assay: toxicity to human HepG2 hepatoma cells – cell-based, plate reader, dry powder samples, cytotoxicity control, dose response (AID 1159569)
# Conditions: HepG2 cytotoxicity counterscreen; series mostly up to 50 µM; activity change, negative = cytotoxicity: at the top concentration
row,SMILES,"activity change, negative = cytotoxicity"
1,O=C(C1CCCC1)N1CC2(C1)[C@@H](c1ccccc1)[C@H](CO)N2Cc1ccc(Cl)cc1,-21.2% (inactive)
2,COc1ccc2c3c([nH]c2c1)[C@@H](CO)N(Cc1ccccc1)CC31CCN(Cc2cncnc2)CC1,-24.7% (inactive)
3,C[C@H]1CN([C@@H](C)CO)C(=O)c2c(c3ccccc3n2C)-c2ccccc2CO[C@@H]1CN(C)S(=O)(=O)c1ccc(F)cc1,-19% (inactive)
4,COc1ccc(NC(=O)N(C)C[C@@H]2Oc3c(NC(=O)c4nc5ccccc5s4)cccc3C(=O)N([C@@H](C)CO)C[C@H]2C)cc1,-23% (inactive)
5,C[C@@H]1CN([C@H](C)CO)C(=O)c2cccc(NC(=O)c3nc4ccccc4s3)c2O[C@H]1CN(C)C(=O)Nc1ccc(C(F)(F)F)cc1,-16.7% (inactive)
6,C[C@@H]1CN([C@@H](C)CO)C(=O)Cc2cc(NC(=O)Nc3ccc4c(c3)OCO4)ccc2O[C@@H]1CN(C)CC1CC1,-11.2% (inactive)
7,Cc1ccc(-c2ccccc2[C@H]2[C@@H](C#N)N(C(=O)c3cccc(F)c3)[C@H]2CO)cc1,-18.3% (inactive)
8,COc1ccc(S(=O)(=O)Nc2ccc3c(c2)CC(=O)N([C@@H](C)CO)C[C@H](C)[C@H](CN(C)S(=O)(=O)c2ccc(C)cc2)O3)cc1,-23.3% (inactive)
9,C[C@@H]1CN([C@H](C)CO)C(=O)c2cc(/C=C/c3ccccc3)cnc2O[C@H]1CN(C)C(=O)NC1CCCCC1,-14.9% (inactive)
10,COc1ccc(C#Cc2cnc3c(c2)C(=O)N([C@H](C)CO)C[C@H](C)[C@H](CN(C)S(=O)(=O)c2cccc(F)c2)O3)cc1OC,-12.1% (inactive)
11,O=C(c1cccc(F)c1)N1CC(=O)N2[C@H](C1)[C@@H](c1ccc(-c3cccnc3)cc1)[C@@H]2CO,-4.42% (inactive)
12,C/C=C/c1ccc2c(c1)[C@H]1[C@H](CCN1S(=O)(=O)c1ccccc1C)[C@@H](CO)N2,-13.2% (inactive)
13,CO[C@@H]1CN(C)C(=O)c2ccc(NC(=O)Nc3ccccc3F)cc2OC[C@@H](C)N(Cc2ccccc2F)C[C@H]1C,-9.48% (inactive)
14,O=C(Nc1ccccc1)N1CCCCN2[C@H](CO)[C@H](c3ccc(C#Cc4cccnc4)cc3)[C@@H]2C1,-1.87% (inactive)
15,C[C@H](CO)N1C[C@H](C)[C@@H](CN(C)C(=O)Nc2cccc3ccccc23)Oc2ccc(NC(=O)Cc3cn(C)c4ccccc34)cc2C1=O,-2.74% (inactive)
16,Cc1ccccc1-c1ccccc1[C@H]1[C@@H](C#N)N(C(=O)c2ccccc2)[C@@H]1CO,-2.64% (inactive)
17,CO[C@@H]1CN(C)C(=O)c2ccc(NC(=O)Nc3ccccc3F)cc2OC[C@@H](C)N(CCC(F)(F)F)C[C@H]1C,-11.2% [at 56 µM] (inactive)
18,CC(C)NC(=O)N1[C@@H](CO)[C@@H](c2ccccc2)C12CN(Cc1ccc(F)cc1)C2,-23.3% (inactive)
19,COc1ccc(-c2ccccc2[C@H]2[C@@H](C#N)N(C(=O)C3CCCC3)[C@@H]2CO)cc1,-33.4% (inactive)
20,COc1ccc(-c2ccccc2[C@H]2[C@@H](C#N)N(C(=O)C3CCCCC3)[C@H]2CO)cc1,-11.1% (inactive)
21,COc1ccccc1NC(=O)Nc1ccc2c(c1)OC[C@@H](C)N(Cc1ccccc1Cl)C[C@@H](C)[C@H](OC)CN(C)C2=O,-18.2% (inactive)
22,O=C(c1ccncc1)N1CC(=O)N2[C@H](C1)[C@@H](c1ccc(-c3cccnc3)cc1)[C@@H]2CO,-13.9% (inactive)
23,O=C(Nc1ccccc1)N1CCCCN2[C@@H](CO)[C@H](c3ccc(C#Cc4cccnc4)cc3)[C@@H]2C1,-28.9% (inactive)
24,CCCNC(=O)c1cc2c(c(-c3cccc(-c4cc5ccccc5o4)c3)n1)[C@H](CCO)N(C(=O)NC(C)C)C2,-31.5% (inactive)
25,COc1ccc2c3c(n(C)c2c1)[C@@H](CO)N(C(=O)C1CC1)CC31CN(C(=O)Nc2cccc(F)c2)C1,4.26% (inactive)
26,C[C@H](CO)N1C[C@H](C)[C@H](CN(C)S(=O)(=O)c2ccc(C#N)cc2)OCc2ccccc2-c2c(n(C)c3ccccc23)C1=O,-36.8% (inactive)
27,CCCC#Cc1ccc2c(c1)O[C@H](CN(C)C(=O)Nc1ccc(OC)cc1)[C@H](C)CN([C@H](C)CO)S2(=O)=O,-25.5% (inactive)
28,COc1ccc2c3c([nH]c2c1)[C@H](CO)NCC31CCN(C(=O)Nc2ccc3c(c2)OCO3)CC1,-12.1% (inactive)
29,COCC#Cc1ccc(CC[C@H]2O[C@H]3CC[C@H](CO)O[C@H]3C[C@@H]2n2cc(C3CC3)nn2)cc1,-15.9% (inactive)
30,Cc1ccc(S(=O)(=O)N(C)C[C@H]2OCc3ccccc3-c3c(n(C)c4ccccc34)C(=O)N([C@@H](C)CO)C[C@@H]2C)cc1,-21.5% (inactive)
